Assay results taken from the supplement of paper PMC12067093, “Discovery and optimisation of a covalent ligand for TRIM25 and its application to targeted protein ubiquitination” (Chemical Science, 2025).
About 21,000 targets were measured; listed, in parts, are those with the largest changes and a random draw of the rest.

Compound: CC1Cc2ccccc2N1C(=O)C1CCCN(C1)C(=O)CCl (mixture of isomers) [TRIM25 ligand 11 (diastereomer mixture)]
Test: probe-labelled cysteine peptide fold change vs DMSO (competition) (log2 fold change); higher = less target engagement (more negative = stronger competition)
Conditions: THP-1, incubation time: 4 h
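Further: competitive chemoproteomic profiling in live THP-1 cells with an iodoacetamide desthiobiotin (IA-DTB) probe, comparing probe-labelled peptide intensities in compound-treated cells against DMSO-treated controls.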

Sequence of UniProt Q9UER7 (Q9UER7 whole entry, looked up): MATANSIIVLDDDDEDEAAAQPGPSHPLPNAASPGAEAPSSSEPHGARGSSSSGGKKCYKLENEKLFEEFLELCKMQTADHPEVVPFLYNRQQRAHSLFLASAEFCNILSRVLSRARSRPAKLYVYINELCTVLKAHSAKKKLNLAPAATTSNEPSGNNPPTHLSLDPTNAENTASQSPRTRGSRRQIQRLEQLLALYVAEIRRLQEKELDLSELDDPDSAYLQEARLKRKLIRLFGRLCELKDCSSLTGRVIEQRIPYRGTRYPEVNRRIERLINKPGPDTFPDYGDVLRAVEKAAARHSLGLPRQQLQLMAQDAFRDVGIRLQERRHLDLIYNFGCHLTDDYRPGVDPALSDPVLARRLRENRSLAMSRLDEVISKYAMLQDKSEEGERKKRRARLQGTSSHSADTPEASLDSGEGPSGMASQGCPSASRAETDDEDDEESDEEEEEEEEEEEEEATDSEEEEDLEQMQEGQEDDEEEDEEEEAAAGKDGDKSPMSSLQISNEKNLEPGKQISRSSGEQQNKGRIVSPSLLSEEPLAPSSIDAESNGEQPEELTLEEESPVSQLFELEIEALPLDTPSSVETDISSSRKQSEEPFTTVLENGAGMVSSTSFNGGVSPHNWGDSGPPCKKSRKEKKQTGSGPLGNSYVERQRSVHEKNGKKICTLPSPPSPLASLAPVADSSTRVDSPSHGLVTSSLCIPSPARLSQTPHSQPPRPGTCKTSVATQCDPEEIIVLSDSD
Sequence of UniProt Q8NBA8 (Q8NBA8 whole entry, looked up): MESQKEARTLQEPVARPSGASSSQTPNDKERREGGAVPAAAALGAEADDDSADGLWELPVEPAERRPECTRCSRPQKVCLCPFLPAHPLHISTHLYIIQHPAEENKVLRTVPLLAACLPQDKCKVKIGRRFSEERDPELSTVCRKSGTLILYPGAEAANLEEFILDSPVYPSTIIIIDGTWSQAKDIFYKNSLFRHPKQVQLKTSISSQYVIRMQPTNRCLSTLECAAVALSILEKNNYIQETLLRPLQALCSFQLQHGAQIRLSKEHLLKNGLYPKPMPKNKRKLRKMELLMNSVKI
Sequence of UniProt Q9NUL7 (Q9NUL7 whole entry, looked up): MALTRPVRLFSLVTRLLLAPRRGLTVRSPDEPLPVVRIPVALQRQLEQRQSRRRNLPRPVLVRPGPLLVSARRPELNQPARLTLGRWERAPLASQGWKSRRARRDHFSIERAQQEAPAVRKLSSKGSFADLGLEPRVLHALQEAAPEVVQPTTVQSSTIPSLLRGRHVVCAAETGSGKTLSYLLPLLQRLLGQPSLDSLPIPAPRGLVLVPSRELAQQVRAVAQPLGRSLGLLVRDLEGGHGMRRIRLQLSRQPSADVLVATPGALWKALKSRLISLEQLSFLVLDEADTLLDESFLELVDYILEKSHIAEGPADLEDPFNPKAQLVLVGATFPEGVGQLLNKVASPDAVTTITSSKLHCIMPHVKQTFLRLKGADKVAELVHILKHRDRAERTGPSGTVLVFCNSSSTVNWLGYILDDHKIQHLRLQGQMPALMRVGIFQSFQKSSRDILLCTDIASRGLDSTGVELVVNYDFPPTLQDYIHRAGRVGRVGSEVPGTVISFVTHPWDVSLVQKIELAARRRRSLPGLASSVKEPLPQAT
Sequence of UniProt Q14061 (Q14061 whole entry, looked up): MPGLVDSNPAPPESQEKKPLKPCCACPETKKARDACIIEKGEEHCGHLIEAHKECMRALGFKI
Sequence of UniProt Q9BPW9 (Q9BPW9 whole entry, looked up): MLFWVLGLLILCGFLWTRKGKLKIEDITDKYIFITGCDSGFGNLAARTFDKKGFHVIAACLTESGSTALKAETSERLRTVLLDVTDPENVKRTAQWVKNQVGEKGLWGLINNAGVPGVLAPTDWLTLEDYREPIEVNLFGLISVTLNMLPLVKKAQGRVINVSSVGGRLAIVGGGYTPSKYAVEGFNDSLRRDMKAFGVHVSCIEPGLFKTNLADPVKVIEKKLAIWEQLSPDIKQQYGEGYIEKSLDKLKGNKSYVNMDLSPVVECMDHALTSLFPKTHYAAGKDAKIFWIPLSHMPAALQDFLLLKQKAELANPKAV
Sequence of UniProt P14868 (P14868 whole entry, looked up): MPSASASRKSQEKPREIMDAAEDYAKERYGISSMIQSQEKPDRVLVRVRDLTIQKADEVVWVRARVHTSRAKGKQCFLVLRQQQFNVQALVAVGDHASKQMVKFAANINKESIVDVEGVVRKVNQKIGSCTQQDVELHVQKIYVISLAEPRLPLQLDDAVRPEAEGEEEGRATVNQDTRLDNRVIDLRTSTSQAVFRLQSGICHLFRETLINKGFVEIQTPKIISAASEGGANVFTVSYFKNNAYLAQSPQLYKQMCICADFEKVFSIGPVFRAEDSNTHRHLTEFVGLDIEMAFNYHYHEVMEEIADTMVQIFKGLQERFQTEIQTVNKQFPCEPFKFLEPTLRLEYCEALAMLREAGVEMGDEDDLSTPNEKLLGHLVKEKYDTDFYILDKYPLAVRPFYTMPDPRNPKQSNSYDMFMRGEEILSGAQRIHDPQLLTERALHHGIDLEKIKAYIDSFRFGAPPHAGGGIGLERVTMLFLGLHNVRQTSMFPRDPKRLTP
Sequence of UniProt Q9UJW0 (Q9UJW0 whole entry, looked up): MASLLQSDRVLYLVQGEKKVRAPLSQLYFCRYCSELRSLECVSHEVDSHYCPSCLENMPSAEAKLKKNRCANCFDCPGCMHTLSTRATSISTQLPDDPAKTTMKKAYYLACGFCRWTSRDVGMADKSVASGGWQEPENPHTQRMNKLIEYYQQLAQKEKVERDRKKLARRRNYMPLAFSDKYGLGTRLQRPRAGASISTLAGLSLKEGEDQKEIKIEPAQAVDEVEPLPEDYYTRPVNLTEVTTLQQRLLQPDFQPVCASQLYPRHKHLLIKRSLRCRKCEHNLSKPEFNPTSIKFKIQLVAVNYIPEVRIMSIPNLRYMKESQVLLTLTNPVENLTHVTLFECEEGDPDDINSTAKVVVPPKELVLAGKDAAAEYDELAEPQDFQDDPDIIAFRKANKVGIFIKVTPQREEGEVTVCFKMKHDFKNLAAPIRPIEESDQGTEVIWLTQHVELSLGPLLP
Sequence of UniProt Q13574 (Q13574 whole entry, looked up): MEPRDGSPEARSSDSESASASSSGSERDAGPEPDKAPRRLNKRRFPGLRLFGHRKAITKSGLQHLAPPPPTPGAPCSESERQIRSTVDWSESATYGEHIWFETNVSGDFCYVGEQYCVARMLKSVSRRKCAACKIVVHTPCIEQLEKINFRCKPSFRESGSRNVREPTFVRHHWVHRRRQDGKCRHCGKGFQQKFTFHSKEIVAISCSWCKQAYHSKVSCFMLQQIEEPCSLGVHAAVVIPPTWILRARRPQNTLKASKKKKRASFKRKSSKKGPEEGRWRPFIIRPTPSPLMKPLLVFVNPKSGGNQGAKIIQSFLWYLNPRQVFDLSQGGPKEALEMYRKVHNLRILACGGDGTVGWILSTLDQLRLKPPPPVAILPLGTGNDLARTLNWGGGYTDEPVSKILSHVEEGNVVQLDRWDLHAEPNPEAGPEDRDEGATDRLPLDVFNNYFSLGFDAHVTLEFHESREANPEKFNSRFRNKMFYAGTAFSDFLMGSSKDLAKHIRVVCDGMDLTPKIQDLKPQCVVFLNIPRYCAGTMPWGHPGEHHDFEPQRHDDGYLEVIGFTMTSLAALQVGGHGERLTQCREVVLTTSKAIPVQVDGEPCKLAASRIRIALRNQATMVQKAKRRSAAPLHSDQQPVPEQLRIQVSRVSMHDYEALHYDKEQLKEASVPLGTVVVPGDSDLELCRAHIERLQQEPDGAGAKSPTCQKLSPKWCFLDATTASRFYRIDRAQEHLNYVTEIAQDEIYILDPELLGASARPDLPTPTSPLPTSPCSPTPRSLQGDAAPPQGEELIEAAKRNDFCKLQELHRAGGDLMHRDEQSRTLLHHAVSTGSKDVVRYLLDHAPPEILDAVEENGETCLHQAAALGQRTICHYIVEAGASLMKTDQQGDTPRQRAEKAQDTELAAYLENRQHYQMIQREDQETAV
Sequence of UniProt P26196 (P26196 whole entry, looked up): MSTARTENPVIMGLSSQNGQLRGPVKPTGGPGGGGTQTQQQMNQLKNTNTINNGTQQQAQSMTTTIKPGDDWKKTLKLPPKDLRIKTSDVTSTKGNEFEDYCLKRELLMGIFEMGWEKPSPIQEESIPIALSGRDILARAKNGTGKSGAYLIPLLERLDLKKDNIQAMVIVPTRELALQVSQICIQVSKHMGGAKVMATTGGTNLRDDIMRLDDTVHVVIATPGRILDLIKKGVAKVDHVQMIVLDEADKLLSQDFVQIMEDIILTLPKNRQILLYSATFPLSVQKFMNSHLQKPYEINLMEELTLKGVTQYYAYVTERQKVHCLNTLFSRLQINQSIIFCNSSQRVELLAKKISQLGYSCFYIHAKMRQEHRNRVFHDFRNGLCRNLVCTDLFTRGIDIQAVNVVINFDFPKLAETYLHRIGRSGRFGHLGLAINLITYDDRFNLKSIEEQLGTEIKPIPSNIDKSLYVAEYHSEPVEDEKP
Sequence of UniProt Q9ULV4 (Q9ULV4 whole entry, looked up): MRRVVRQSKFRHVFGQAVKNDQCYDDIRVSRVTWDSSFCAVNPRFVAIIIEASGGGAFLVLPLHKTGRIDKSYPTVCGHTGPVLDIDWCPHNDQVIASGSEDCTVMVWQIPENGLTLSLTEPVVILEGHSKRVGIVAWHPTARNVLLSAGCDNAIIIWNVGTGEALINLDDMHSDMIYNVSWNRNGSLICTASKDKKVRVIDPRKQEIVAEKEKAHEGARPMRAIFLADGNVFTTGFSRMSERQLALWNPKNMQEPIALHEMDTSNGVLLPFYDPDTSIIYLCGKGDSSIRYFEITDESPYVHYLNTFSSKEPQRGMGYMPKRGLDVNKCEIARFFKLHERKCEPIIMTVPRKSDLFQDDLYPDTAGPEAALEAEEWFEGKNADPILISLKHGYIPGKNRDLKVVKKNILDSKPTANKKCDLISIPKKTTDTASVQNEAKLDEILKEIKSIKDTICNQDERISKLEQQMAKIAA
Sequence of UniProt P50238 (P50238 whole entry, looked up): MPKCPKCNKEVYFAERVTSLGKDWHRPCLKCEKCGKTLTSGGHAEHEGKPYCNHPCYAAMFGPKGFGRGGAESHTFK

Target	probe-labelled cysteine peptide fold change (10 µM)	probe-labelled cysteine peptide fold change (50 µM)
CTSB_P07858_93_EQWPQCPTIK (UniProt P07858)	-0.026	-0.172
DPYSL2_Q16555_133_SCCDYSLHVDISEWHK (UniProt Q16555)	0.131	-0.000105
DMRT1_Q9Y5R6_105_CNLIAER (UniProt Q9Y5R6)	1.19	0.0204
CRYZL1_O95825_177_VISTACSLEDK (UniProt O95825)	0.0726	0.107
CTNNA2_P26232_792_IALYCHQLNICSK (UniProt P26232)	-0.0111	0.118
COX6B1_P14854_54_GGDISVCEWYQR (UniProt P14854)	-0.188	-0.269
DIAPH1_O60610_1227_AGCAVTSLLASELTK (UniProt O60610)	-0.0516	-0.221
DNM2_P50570-3_427_CVDLVVSELATVIK (UniProt P50570)	-0.0402	0.0756
CRYBG1_Q9Y4K1_594+609_EVQLPTCHSNEPEVVSVASCAPPQEEVLGNEHSHCTAELAAK (UniProt Q9Y4K1)	-0.0918	-0.248
DARS_P14868_130_IGSCTQQDVELHVQK (UniProt P14868)	0.0673	0.0472
DIDO1_Q9BTC0_1449_MCADVR (UniProt Q9BTC0)	-0.0543	-0.242
DDX56_Q9NY93_185_SLLCHLPR (UniProt Q9NY93)	0.556	0.332
DARS2_Q6PI48_202_MREYLCNLHGFVDIETPTLFKR (UniProt Q6PI48)	-0.272	-0.129
DDX59_Q5T1V6_208_QQLGILVQGQEVTRPIIDFEHCSLPEVLNHNLKK (UniProt Q5T1V6)	-0.239	-0.182
DPYSL2_Q16555_439_THNSSLEYNIFEGMECR (UniProt Q16555)	0.0805	-0.109
DYNC1LI2_O43237_104_CNVWILDGDLYHK<|>DYNC1LI1_Q9Y6G9_117_CNVWILDGDLYHK (UniProt Q9Y6G9+O43237)	-0.0068	0.0237
DPP9_Q86TI2_184_TQCSGPR (UniProt Q86TI2)	-0.111	-0.073
CRYL1_Q9Y2S2_141_QCIVAHPVNPPYYIPLVELVPHPETAPTTVDR (UniProt Q9Y2S2)	0.0328	-0.0222
CSTF2_P33240_62_GYGFCEYQDQETALSAMR (UniProt P33240)	-0.512	-0.471
DBNL_Q9UJU6_97_KGACASHVSTMASFLK (UniProt Q9UJU6)	-0.0713	-0.568
DLD_P09622_484_VCHAHPTLSEAFR (UniProt P09622)	0.111	-0.123

Target	probe-labelled cysteine peptide fold change (10 µM)	probe-labelled cysteine peptide fold change (50 µM)
DTWD2_Q8NBA8_143_FSEERDPELSTVCR (UniProt Q8NBA8)	0.148	0.0336
DCLRE1C_Q96SD1_34_AYFLSHCHK (UniProt Q96SD1)	0.0604	-0.0702
DDX6_P26196_324_VHCLNTLFSR (UniProt P26196)	0.158	0.183
DNAJC10_Q8IXB1_161_EFDAAVNSGELWFVNFYSPGCSHCHDLAPTWR (UniProt Q8IXB1)	0.476	-0.235
DMXL2_Q8TDJ6_62_HGNIQVSCVECSNQQGR (UniProt Q8TDJ6)	-0.159	-0.593
DOCK8_Q8NF50_590_IQFMCGEDASNAMPVIFGK (UniProt Q8NF50)	-0.02	0.209
DHX9_Q08211_608+612_KDKDDDGGEDDDANCNLICGDEYGPETR (UniProt Q08211)	-0.128	-0.345
DGKZ_Q13574_876_EASVPLGTVVVPGDSDLELCR (UniProt Q13574)	0.514	0.581
DHX37_Q8IY37_486_MLPAGGILVFLTGQAEVHALCR (UniProt Q8IY37)	0.281	0.563
DPP8_Q6V1X1_611_LSSPEDDPTCK (UniProt Q6V1X1)	0.0995	0.0507
DSN1_Q9H410_191_CFEDSNGK (UniProt Q9H410)	0.115	0.0971
DHRS7_Q9Y394_233_TELATYPGIIVSNICPGPVQSNIVENSLAGEVTK (UniProt Q9Y394)	-0.0824	0.0763
CRYBG1_Q9Y4K1_1404_ISSVQPICLDSFTGPR (UniProt Q9Y4K1)	0.199	-0.0158
DUSP23_Q9BVJ7_95_GEAVGVHCALGFGR (UniProt Q9BVJ7)	-0.00709	0.14
DYNC1H1_Q14204_4438_QDLADVVQVCEGK (UniProt Q14204)	0.0826	0.0819
DNAJB14_Q8TBM8_77_KPSGSGDQSKPNCTK (UniProt Q8TBM8)	-0.262	-0.569
DCP1A_Q9NPI6_39_QHDPYITSIADLTGQVALYTFCPK (UniProt Q9NPI6)	0.179	0.205
DCTN1_Q14203_677_YEHALSQCSVDVYKK (UniProt Q14203)	-0.0153	0.149
DNMT1_P26358_580_HAQFVVEQVESYDEAGDSDEQPIFLTPCMR (UniProt P26358)	0.0642	0.604
DYNC1H1_Q14204_4644_GVAVLCTE (UniProt Q14204)	0.0055	0.0643
CTNNBL1_Q8WYA6_370_VLDHAMIGPEGTDNCHK (UniProt Q8WYA6)	-0.0184	-0.103

Target	probe-labelled cysteine peptide fold change (10 µM)	probe-labelled cysteine peptide fold change (50 µM)
DECR2_Q9NUI1_53_HGCHTVIASR (UniProt Q9NUI1)	0.317	0.574
DHX37_Q8IY37_766_LSCPITALGR (UniProt Q8IY37)	-0.0635	0.0316
CUL2_Q13617_103_GADYMDCLYR (UniProt Q13617)	0.191	0.129
DIAPH2_O60879_484_LDIDLTHLIDSCVNK (UniProt O60879)	0.0266	0.095
DDX21_Q9NR30_539_TGVCICFYQHK (UniProt Q9NR30)	-0.0402	-0.0081
DIP2B_Q9P265_1282_TCVVVAEERPR<|>DIP2C_Q9Y2E4_1263_TCVVVAEERPR (UniProt Q9Y2E4+Q9P265)	0.0276	0.197
DIDO1_Q9BTC0_455_CGAQAGIK (UniProt Q9BTC0)	-0.117	-0.185
CYTH1_Q15438_323_EVEDSKKPNCFELYIPDNK (UniProt Q15438)	-0.213	-0.14
DOP1B_Q9Y3R5_70_LAQCLHPALPSGVHLK (UniProt Q9Y3R5)	0.262	0.136
DDX42_Q86XP3_333_ELEPGDGPIAVIVCPTR (UniProt Q86XP3)	0.0933	0.0408
DOK3_Q7L591_133_LADCVSVLPADGESCPR (UniProt Q7L591)	0.0537	0.00634
DHRS9_Q9BPW9_60_GFHVIAACLTESGSTALK (UniProt Q9BPW9)	0.105	0.197
DDX58_O95786_428_NTDEALDYICK (UniProt O95786)	0.0328	0.169
CUL4B_Q13620_297_CWQNHCR (UniProt Q13620)	0.0567	0.295
DCAF10_Q5QP82_412_NSLEVVTPEVLGESDHGNCITSLQLHPK (UniProt Q5QP82)	0.152	-0.291
DYNC1H1_Q14204_3573_WQASSLPADDLCTENAIMLK (UniProt Q14204)	-0.0171	-0.286
DDX46_Q7L014_501_RGAEIIVCTPGR (UniProt Q7L014)	0.161	0.296
DNAJA1_P31689_271_RGEDLFMCMDIQLVEALCGFQK (UniProt P31689)	-0.021	0.281
DNAJC2_Q99543_276_TLVDNAYSCDPR (UniProt Q99543)	-0.0127	-0.0992
DAZAP1_Q96EP5_63_DPNCVGTVLASR (UniProt Q96EP5)	0.186	0.402
CTNNA1_P35221_772_TIADHCPDSACK (UniProt P35221)	-0.0482	-0.0902

Target	probe-labelled cysteine peptide fold change (10 µM)	probe-labelled cysteine peptide fold change (50 µM)
CORO1A_P31146_332_RGLEVNKCEIAR (UniProt P31146)	-0.603	-0.342
DCAF10_Q5QP82_213_TLSEAHEDCVNNIR (UniProt Q5QP82)	0.0726	-0.0884
DDX60L_Q5H9U9_502_CHVDEQSR (UniProt Q5H9U9)	-0.013	-0.526
DCTN4_Q9UJW0_280_CEHNLSKPEFNPTSIK (UniProt Q9UJW0)	0.246	0.175
DCP2_Q8IU60_391_KLQDNFETDAVYDLPSSSEDQLLEHAEGQPVACNGHCK (UniProt Q8IU60)	-0.209	-0.464
CRYBG1_Q9Y4K1_581+609_EVQLPTCHSNEPEVVSVASCAPPQEEVLGNEHSHCTAELAAK (UniProt Q9Y4K1)	0.00451	-0.813
CTSH_P09668_272_TGIYSSTSCHK (UniProt P09668)	0.223	-0.279
CRIP2_P52943_150_DWHRPCLR (UniProt P52943)	0.642	-0.0653
CUL4B_Q13620_248_YNLEELYQAVENLCSYK (UniProt Q13620)	0.033	0.163
CORO1C_Q9ULV4_39_VTWDSSFCAVNPR (UniProt Q9ULV4)	0.0602	-0.0375
CPT2_P23786_512_CSEAFVREPSR (UniProt P23786)	-0.197	-0.0581
DAXX_Q9UER7_106_AHSLFLASAEFCNILSR (UniProt Q9UER7)	0.442	1.38
DSTN_P60981_39_AVIFCLSADK (UniProt P60981)	-0.0558	-0.00534
COX17_Q14061_23+24_KPLKPCCACPETK (UniProt Q14061)	-0.386	-0.745
CRIP1_P50238_56_TLTSGGHAEHEGKPYCNHPCYAAMFGPK (UniProt P50238)	-0.889	-1.02
DIP2A_Q14689_543_ALTQACGYSEAETLTNVLDFKR (UniProt Q14689)	0.205	0.286
DDX28_Q9NUL7_360_LHCIMPHVK (UniProt Q9NUL7)	-0.061	0.0889
DIAPH1_O60610_964_LQFSEQVENIKPEIVSVTAACEELR (UniProt O60610)	0.176	0.06
CSMD2_Q7Z408-3_2_CDAHLR (UniProt Q7Z408)	-0.56	-0.972
